Hit rate of the full screen: of about 5,500 compounds, about 2,000 (36%) were called active. Not shown: some 18% with an inconclusive outcome. Cut-off read from the data, not from the text of the source: active = normalized growth mostly below about 0.91 (no sharp cut-off); inconclusive = no clear call, values can overlap the other calls; inactive = mostly above about 0.92. This is one part of the list.
Experiment: chemical genetic growth profiling, strain panel (AID 1159580);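 note: tested at 20 µM; growth read once vehicle control cultures reached saturation at 30 °C; 1 = growth at the plate median or of vehicle wells; lower values mean less growth of the strain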
Settings: growth OD

Measured: normalized growth

CCCCNC(=O)NCCSCc1ccco1
inactive: S. cerevisiae deletion strains, locus YAL013W, strain DEP1, stronger effect = lower value 1.01 | S. cerevisiae deletion strains, locus YBR229C, strain ROT2, stronger effect = lower value 0.986 | S. cerevisiae deletion strains, locus YDL101C, strain DUN1, stronger effect = lower value 0.982 | S. cerevisiae deletion strains, locus YDL134C, strain PPH21, stronger effect = lower value 0.993 | S. cerevisiae deletion strains, locus YDR150W, strain NUM1, stronger effect = lower value 1 | S. cerevisiae deletion strains, locus YEL061C, strain CIN8, stronger effect = lower value 0.98 | S. cerevisiae deletion strains, locus YGR078C, strain PAC10, stronger effect = lower value 0.994 | S. cerevisiae deletion strains, locus YHR030C, strain SLT2, stronger effect = lower value 1.02 | S. cerevisiae deletion strains, locus YHR087W, strain rtc3, stronger effect = lower value 0.99 | S. cerevisiae deletion strains, locus YJR043C, strain POL32, stronger effect = lower value 1.01 | S. cerevisiae deletion strains, locus YJR075W, strain HOC1, stronger effect = lower value 1.01 | S. cerevisiae deletion strains, locus YLR039C, strain RIC1, stronger effect = lower value 1 | S. cerevisiae deletion strains, locus YLR058C, strain SHM2 (second series), stronger effect = lower value 0.991 | S. cerevisiae deletion strains, locus YLR085C, strain ARP6, stronger effect = lower value 0.943 | S. cerevisiae deletion strains, locus YLR262C, strain YPT6, stronger effect = lower value 1.02 | S. cerevisiae deletion strains, locus YML094W, strain GIM5, stronger effect = lower value 0.988 | S. cerevisiae deletion strains, locus YMR219W, strain ESC1, stronger effect = lower value 0.989 | S. cerevisiae deletion strains, locus YMR263W, strain SAP30, stronger effect = lower value 0.996 | S. cerevisiae deletion strains, locus YNL128W, strain TEP1, stronger effect = lower value 0.987 | S. cerevisiae deletion strains, locus YNL153C, strain GIM3, stronger effect = lower value 1.01 | S. cerevisiae deletion strains, locus YNL298W, strain CLA4 (second series), stronger effect = lower value 0.984 | S. cerevisiae deletion strains, locus YNL322C, strain KRE1, stronger effect = lower value 0.99 | S. cerevisiae deletion strains, locus YNR030W, strain Alg12, stronger effect = lower value 0.998 | S. cerevisiae deletion strains, locus YPL055C, strain LGE1, stronger effect = lower value 1 | S. cerevisiae deletion strains, locus YPL241C, strain CIN2, stronger effect = lower value 0.988 | S. cerevisiae deletion strains, locus YPR135W, strain CTF4, stronger effect = lower value 1.05 | S. cerevisiae strains, strain wild type, stronger effect = lower value 0.98
